What is called AC50 is the concentration giving half of the maximal activity seen.

The values below come from PubChem BioAssay (EPA / NIEHS).

Results filed as inconclusive are left out. Active and inactive are the calls of the source. Rule for the calls: active = hit-call score of the fitted dose curve at least 0.9, where 1 is the maximum; inconclusive = response in the unintended direction; inactive = score below 0.9.

The nature of this assay: ACEA_ER_AUC_viability: ACEA Biosciences xCELLigence Real-Time Cell Analysis on Estrogen Receptor Agonism for Viability (AID 2283782).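 Note: hit means loss of impedance signal meaning reduced cell growth or viability.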 A digest of the protocol:
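T-47D; phenol red-free RPMI1640 + 10% CS-FBS; 8 conc., 1:4 serial, max 100 uM final, ≤0.5% DMSO; n = 2; continuous exposure; impedance monitored to 80 h post-dose; AUC vs DMSO.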
For the compound `Cc1cccc(N)n1`, the outcome was inactive. For the compound `C=C1[C@H]2CC[C@@H]3[C@H]2C(C)(C)CCC[C@]13C`, the outcome was inactive. Consider `c1ccc2c(c1)ccc1ncccc12`, for which the compound was classed as inactive.

For the compound `Cc1cc(C)c(C)cc1C`, the call was inactive.

Turning to `Nc1ccc(Cl)cc1Cl`, the AC50 is 29.2 µM (active). With `O=[N+]([O-])C1(Br)COCOC1`, the AC50 is 8.14 µM (active). For `O=C1CCCCCCCCCCC(=O)OCCO1`, the AC50 is 68.3 µM (active). For the compound `CC=CCO`, the call was inactive. Consider `CC[C@H]1OC(=O)[C@H](C)[C@@H](O[C@H]2C[C@@](C)(OC)[C@@H](O)[C@H](C)O2)[C@H](C)[C@@H](O[C@@H]2O[C@H](C)C[C@H](N(C)C)[C@H]2O)[C@](C)(O)C[C@@H](C)C(=NOCOCCOC)[C@H](C)[C@@H](O)[C@]1(C)O`, for which the call was inactive. As to `CCCCCCCCCCOC(C)=O`, the compound was called inactive.

Take `O=S1(=O)OC(c2ccc(O)cc2)(c2ccc(O)cc2)c2ccccc21`: the result was inactive. Turning to `C=C[C@](C)(O)CC[C@@H]1[C@@]2(C)CCCC(C)(C)[C@@H]2CC[C@@]1(C)O`, the AC50 was 37.6 µM (active). On the same count and under the same terms, the result for `CC(C)c1ccc(C#N)cc1` reads 50 µM (active). Consider `C=CC(C)(CCC=C(C)C)OC(=O)C(C)C` (stereo unspecified), for which the call was inactive. As to `CCc1nccnc1C`, the result was inactive. The same measure, in the same setting: the result for `S=C(NC1CCCCC1)NC1CCCCC1` reads “inactive”.

Regarding `CCCCCCCCc1ccc(Nc2ccc(CCCCCCCC)cc2)cc1`, the result was inactive. With `C=C(C)[C@@H]1CCC2=CCC[C@@H](C)[C@]2(C)C1`, the concentration at half-maximal activity (AC50) is 77.6 µM (active). As for `CCCC(C)CCC(C)=O` (stereo unspecified), the outcome was inactive. Still for that read-out and setting: the result for `CCC(CC)C(=O)O` reads “inactive”; that for `CCCCCCCCCCCCCCCC(=O)OCC`, “inactive”. Still for that read-out and setting: the same measure for `CC(C)CCCC(C)CC=O` (stereo unspecified): “inactive”. On to `CO[Si](CCC1CCC2OC2C1)(OC)OC` (stereo unspecified), for which the AC50 is 37.7 µM (active).

For the compound `CC/C=C\CCOC(=O)CCCCC`, the outcome was inactive. On the same count and under the same terms, the same measure for `CCCC(=O)OCc1ccccc1`: “inactive”.

In the case of `C1CN(SSN2CCOCC2)CCO1`, the AC50 was 82.4 µM (active). Regarding `O=C1C=CC(=O)O1`, the compound was called inactive. Same read-out and setting: the result for `Cc1ccc(N)c([N+](=O)[O-])c1` reads “inactive”; that for `CCOC(=O)[C@H](C)O`, “inactive”. Turning to `O=P(O)(O)Oc1ccccc1`, the AC50 is 50 µM (active). Take `COC(=O)c1ccccc1OC`: the AC50 was 50 µM (active). Turning to `CCOc1nc(F)cc2nc(S(=O)(=O)Nc3c(Cl)cccc3C(=O)OC)nn12`, the compound was called inactive.

Regarding `CCN(Cc1cccc(S(=O)(=O)O)c1)c1ccc(C(=C2C=CC(=[N+](CC)Cc3cccc(S(=O)(=O)[O-])c3)C=C2)c2ccccc2)cc1`, the compound was called inactive. Consider `O=S(=O)(O)c1ccc2cc(O)c(S(=O)(=O)O)cc2c1`, for which the AC50 is 50 µM (active). For the compound `NC(=O)NNC(N)=O`, the compound was classed as inactive. For the compound `CC(=O)OCCC1CCCCC1`, the compound was classed as inactive.
